PubChem BioAssay AID720519 (National Center for Advancing Translational Sciences (NCATS), 2013)
Inconclusive results are not listed. Values without a mark were called inactive. Calls follow the shape of the dose curve; as a rule, active = well fitted activation curve with a large enough effect; inconclusive = small, poorly fitted or top-dose-only effect; inactive = flat fitted curve, though single readings scatter.

Assay: qHTS for Inhibitors of Cell Surface uPA Generation: Confirmatory Assay for Cherry-picked Compounds; also: 0% is about no effect
Conditions: cell surface uPA activity generation, qHTS confirmation; series mostly up to 115 µM; inhibition: at the top concentration
Summary of the method: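 RAW 264.7 cells at 4000/well, incubated overnight, then treated with compounds. After 24 h at 37 C, viability was read by ATPlite luminescence. An increase in signal indicates blocked uPA-dependent LF entry.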

SMILES | inhibition
Nc1cc(=O)[nH]c(SCC(=O)Nc2cccc([N+](=O)[O-])c2)n1 | -1.96%
CCCCn1c(N)c(N(CCC(C)C)C(=O)c2sc3nc4n(c(=O)c3c2C)CCC4)c(=O)[nH]c1=O | 6.8%
CCC(NC(=S)NCc1ccc(F)cc1)c1ccccc1 (centres undefined) | -0.172%
CC1CCCCN1C(=O)CSc1nc2ncccc2[nH]1 (centres undefined) | -2.7%
COc1ccc(S(=O)(=O)N2CCN(Cc3ccccc3)CC2)c(C)c1 | -3.46%
O=C(O)CCc1nn2c3ccccc3n(CC(=O)O)c2nc1=O | -3.3%
COc1ccc(-n2ncc3c(=O)n(CC(=O)NC(C)C)cnc32)cc1 | -1.32%
CCOc1ccc(CCNC(=O)Cc2ccc(NC3=NC4CS(=O)(=O)CC4S3)cc2)cc1OCC (centres undefined) | 2.7%
COc1cc(NC(=S)NCCc2ccc(S(N)(=O)=O)cc2)c(OC)cc1Cl | 7.47%
CCOc1ccc(C2(C)CC(=O)N(C)C2=O)cc1 (centres undefined) | -2.12%
O=S(=O)(/N=C(/c1ccccc1)N1CCOCC1)c1ccc(F)cc1F | -0.111%
Cc1ccccc1-c1nnc(SCC(=O)NCC2CCCO2)o1 (centres undefined) | 0.306%
Cc1cnc(CNC(=O)C2CCC(=O)N(CCc3cccc(F)c3)C2)[nH]1 (centres undefined) | -1.62%
Cc1ccnc(NS(=O)(=O)c2ccc(NC(=O)C3C4C=CC(C4)C3C(=O)O)cc2)n1 (centres undefined) | 1.92%
COCCN1C(=O)C(=O)/C(=C(/O)c2ccc(S(=O)(=O)N3CCOCC3)cc2)C1c1cccc([N+](=O)[O-])c1 (centres undefined) | -1.81%
Cc1[nH]c2ccc(C(=O)OC(C)C(=O)NC3CCCCC3C)cc2c1C (centres undefined) | -3.36%
O=C(C[C@@H]1C/C=C\C[C@H](Cc2ccc(F)cc2)C(=O)OC[C@H]2CCCN2C1=O)N[C@H](CO)Cc1ccccc1 | -3.41%
O=C(c1ccco1)N1CCN(c2ncccn2)CC1 | -1.83%
COc1ccc(CNC(=O)C2CCC(CNS(=O)(=O)c3ccc(C)cc3)CC2)cc1 (centres undefined) | -1.64%
